In PubChem BioAssay (NCI) one finds growth data, which are given here for eight compounds.

Some test systems named below: NCI-H23 lung; NCI-H226 lung; NCI-H322M lung; HOP-62 NSCLC; NCI-H460 lung; HOP-92 NSCLC; NCI-H522 lung; A549/ATCC NSCLC; 786-0 renal; COLO 205 colon; DU-145 prostate; K-562 leukemia; MALME-3M melanoma; MDA-MB-231 breast; RXF 393 renal; SF-268 CNS; SF-539 CNS; UACC-257 melanoma; M14 melanoma; SF-295 CNS.
Holding throughout (assay): NCI-60 one-dose screen, 48 h (100 = growth as untreated, 0 = no growth, -100 = all killed)
Common to all, as to details: 10 µM unless noted

This is part of a sample that, as a whole, favours compounds with a hit. Of some 83,000 tested, about 20% had one in any assay.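 Method: cells in 96-well plates; compound added at one concentration; 48 h incubation; percent growth measured; values under 10 scored active.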 A number with no mark means an inactive call. Calls of active or inactive are those of the source.

With `O=C1NC(=O)C(c2ccccc2)O1` (configuration not stated), the growth is 102% in the test with NCI-H23 lung; 105% in the test with NCI-H226 lung; 98.9% in the test on NCI-H322M lung; 104% in the test on HOP-62 NSCLC; 109% in the test on NCI-H460 lung; 104% with HOP-92 NSCLC. For the same compound, the growth in the test with NCI-H522 lung was 90.2%; in the test on A549/ATCC NSCLC, 100%; in the test with 786-0 renal, 90.3%; in the test with COLO 205 colon it was 108%; in the test with DU-145 prostate, 119%; in the test with K-562 leukemia, 92.6%. The growth was 100% with MALME-3M melanoma; 122% in the test on MDA-MB-231 breast; 121% in the test on RXF 393 renal; 115% in the test with SF-268 CNS; 96.4% with SF-539 CNS; 98.8% with UACC-257 melanoma. Besides, the growth with M14 melanoma was 100%.
Turning to `CC(C)(C)CC1(C)NC(=O)NC1=O` (configuration not stated), the growth was 103% with NCI-H23 lung; 112% in the test with NCI-H226 lung; 126% with NCI-H322M lung; 99.1% in the test with HOP-62 NSCLC; 120% with NCI-H460 lung; 107% with HOP-92 NSCLC. The growth was 150% in the test on NCI-H522 lung; 120% with A549/ATCC NSCLC; 98.7% with 786-0 renal; 135% in the test with COLO 205 colon; 114% in the test on DU-145 prostate; 126% with K-562 leukemia. The growth in the test with MALME-3M melanoma is 111%; in the test with MDA-MB-231 breast it was 118%; in the test with SF-268 CNS it was 119%; in the test with SF-295 CNS, 108%; in the test with SF-539 CNS, 109%; with UACC-257 melanoma, 114%. In the test on M14 melanoma, the growth is 104%.
`COc1ccc2c(c1)Nc1ccccc1S2`: the growth in the test on NCI-H23 lung is 104%; in the test with NCI-H226 lung it was 108%; in the test on NCI-H322M lung, 101%; in the test on HOP-62 NSCLC, 105%; with NCI-H460 lung it was 109%; in the test with HOP-92 NSCLC, 78.5%. In addition, the growth with NCI-H522 lung was 98.9%; with A549/ATCC NSCLC, 104%; in the test with 786-0 renal, 98.7%; in the test with COLO 205 colon it was 111%; with DU-145 prostate it was 116%; with K-562 leukemia it was 102%. Also, the growth is 105% with MALME-3M melanoma; 109% with MDA-MB-231 breast; 115% in the test with RXF 393 renal; 108% in the test on SF-295 CNS; 103% in the test with SF-539 CNS; 115% in the test with UACC-257 melanoma. Also, the growth in the test with M14 melanoma was 101%.
For the compound `CN(C)c1ncnc2c1cnn2C`, the growth with NCI-H23 lung was 103%; with NCI-H226 lung, 98.9%; in the test on NCI-H322M lung it was 102%; in the test with HOP-62 NSCLC, 95.8%; with NCI-H460 lung it was 103%; in the test with HOP-92 NSCLC, 89.2%. Further, the growth with NCI-H522 lung is 106%; with A549/ATCC NSCLC, 93.9%; in the test on 786-0 renal, 99%; in the test on COLO 205 colon, 107%; with DU-145 prostate, 104%; with K-562 leukemia, 97%. Besides, the growth with MALME-3M melanoma was 103%; in the test on MDA-MB-231 breast it was 109%; with SF-268 CNS, 84.6%; in the test with SF-295 CNS, 94.5%; in the test with SF-539 CNS, 94.2%; with UACC-257 melanoma, 84.2%. Besides, in the test with M14 melanoma, the growth is 103%.
Consider `Cc1cccnc1NC1OC(=O)c2ccccc21` (configuration not stated), for which the growth in the test with NCI-H23 lung was 100%; in the test on NCI-H226 lung, 98.6%; in the test on NCI-H322M lung it was 96.2%; in the test on HOP-62 NSCLC, 99.7%; in the test with NCI-H460 lung, 105%; in the test with HOP-92 NSCLC, 119%. For the same compound, the growth was 88.6% with NCI-H522 lung; 96.2% in the test on A549/ATCC NSCLC; 99.6% with 786-0 renal; 101% with COLO 205 colon; 102% in the test on DU-145 prostate; 101% in the test with K-562 leukemia. Also, the growth in the test on MALME-3M melanoma was 93.7%; in the test on MDA-MB-231 breast, 115%; in the test with RXF 393 renal, 118%; with SF-268 CNS, 124%; in the test on SF-539 CNS, 109%; in the test on UACC-257 melanoma, 100%. Further, in the test with M14 melanoma, the growth is 95.7%.
Take `NNc1ncnc2c1ncn2C1OC(CO)C(O)C1O` (configuration not stated): the growth with NCI-H23 lung was 66%; in the test on NCI-H226 lung, 55.8%; with NCI-H322M lung it was 40%; in the test on HOP-62 NSCLC, 15%; with NCI-H460 lung, 2.13% (active); with HOP-92 NSCLC, 34.9%. The growth with NCI-H522 lung is 20.1%; in the test with A549/ATCC NSCLC, 18%; in the test on 786-0 renal it was 35.9%; in the test with COLO 205 colon, 40.4%; in the test on DU-145 prostate it was 19.3%; with K-562 leukemia, 30.4%. The growth in the test on MALME-3M melanoma was 122%; in the test on MDA-MB-231 breast it was 10.7%; with SF-268 CNS, 50.3%; in the test on SF-295 CNS it was 38.7%; in the test on SF-539 CNS, 90.9%; in the test on UACC-257 melanoma, 84.9%. Moreover, the growth in the test on M14 melanoma is 31.6%.
With `CNc1ccccc1C(=O)N/N=C/C=C/c1ccccc1`, the growth in the test with NCI-H23 lung was 39.1%; in the test on NCI-H226 lung, 66.7%; in the test on NCI-H322M lung it was 30.8%; in the test with HOP-62 NSCLC it was 26.9%; in the test with NCI-H460 lung it was 11%; with HOP-92 NSCLC, 69.3%. In addition, the growth was -18.1% (active) in the test on NCI-H522 lung; 30.7% with A549/ATCC NSCLC; 35.3% with 786-0 renal; -1.61% (active) in the test with COLO 205 colon; 14.9% in the test on DU-145 prostate; 8.9% (active) with K-562 leukemia. Besides, the growth in the test with MALME-3M melanoma is 31.5%; with MDA-MB-231 breast it was 49.3%; in the test on SF-268 CNS it was 34.9%; with SF-295 CNS, -0.27% (active); with SF-539 CNS it was 21.7%; with UACC-257 melanoma, 39.1%. The growth with M14 melanoma is 17.1%.
As for `O=C(CC(CC(=O)c1ccccc1)c1ccccn1)c1ccccc1`, the growth in the test with NCI-H23 lung was 92.9%; in the test on NCI-H226 lung it was 95.7%; in the test with NCI-H322M lung, 102%; in the test on HOP-62 NSCLC, 105%; in the test with NCI-H460 lung, 102%; in the test with HOP-92 NSCLC it was 94.7%. The growth in the test on NCI-H522 lung was 95.1%; with A549/ATCC NSCLC it was 98.5%; with 786-0 renal it was 113%; in the test with COLO 205 colon, 101%; in the test with DU-145 prostate it was 110%; with K-562 leukemia it was 92.6%. For the same compound, the growth in the test with MALME-3M melanoma was 91.5%; in the test on MDA-MB-231 breast, 92.7%; in the test on RXF 393 renal, 111%; in the test on SF-268 CNS, 105%; with SF-539 CNS it was 106%; with UACC-257 melanoma, 105%. In the test with M14 melanoma, the growth is 103%.
